Laboratory results reported in PubChem BioAssay (NCATS).
Records with an inconclusive call do not appear. Active and inactive are the calls of the source. Calls follow the shape of the dose curve; as a rule, active = well fitted cell-killing curve with a large enough effect; inconclusive = small, poorly fitted or top-dose-only effect, or effect the other way; inactive = flat fitted curve, though single readings scatter.

Columns and labels:
Assay in all cases: Primary qHTS to identify gynecologic anti-cancer compounds using libraries of approved drugs and bioactive compounds (AID 1345084); also: nearly all actives have a fitted effect of over 55% in size
Conditions in all cases: Gynecologic cancer cell panel viability, ATPlite luminescence, 48 h; series mostly up to 57.5 µM
OV90 = system: OV90
In short: (§1)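 Cells, 1,000 per well, were allowed to settle for 16 h at 37 C before compound addition. Five concentrations were tested for 48 h, and viability was read by ATPlite luminescence after 15 min at room temperature.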

PA-1 = system: PA-1
In short: as §1

SKOV3 = system: SKOV3
In short: as §1

Tov-21-G = system: Tov-21-G
In short: as §1

Tov112D = system: Tov112D
In short: as §1
% is scaled to controls: 0 for no effect and ±100 for the full control effect.

C/C1=C\[C@H]2OC(=O)[C@@H](C)[C@@H]2CC/C(C(=O)O)=C/CC1
inactive: Potency (OV90) | Potency (PA-1) | Potency (SKOV3) | Potency (Tov-21-G) | Potency (Tov112D)

CC(C)C(=O)OC[C@H]1O[C@H](O[C@H]2O[C@H](CO)[C@@H](O)[C@H](O)[C@H]2O)[C@H](O)[C@@H](O)[C@@H]1O
inactive: Potency (OV90) | Potency (PA-1) | Potency (SKOV3) | Potency (Tov-21-G) | Potency (Tov112D)

C=C(C)C1Cc2cc(C(=O)OC3OC(CO)C(O)C(O)C3O)ccc2O1 (stereo not given)
inactive: Potency (OV90) | Potency (PA-1) | Potency (SKOV3) | Potency (Tov-21-G) | Potency (Tov112D)

C[C@@H]1O[C@@H](O[C@H]2[C@H](O[C@H]3CC[C@@]4(C)C(CC[C@]5(C)C4C=C[C@]46OC[C@@]7(CCC(C)(C)C[C@H]74)[C@@H](O)C[C@]65C)[C@]3(C)CO)O[C@H](CO)[C@@H](O)[C@@H]2O[C@@H]2O[C@H](CO)[C@@H](O[C@@H]3O[C@@H](C)[C@H](O)[C@@H](O)[C@H]3O)[C@H](O)[C@H]2O)[C@H](O)[C@H](O)[C@H]1O (stereo not given in full)
inactive: activity change, negative = cytotoxicity (OV90) -28.6% [at 11.6 µM] | activity change, negative = cytotoxicity (PA-1) -23.2% [at 11.6 µM] | activity change, negative = cytotoxicity (SKOV3) -29.1% [at 11.6 µM] | activity change, negative = cytotoxicity (Tov-21-G) -25.6% [at 11.6 µM] | activity change, negative = cytotoxicity (Tov112D) -4.43% [at 11.6 µM]

CON(C)C(=O)[C@H](O)[C@H](Cc1ccccc1)NC(=O)c1cc2cc(Cl)ccc2[nH]1
inactive: Potency (OV90) | Potency (PA-1) | Potency (SKOV3) | Potency (Tov-21-G) | Potency (Tov112D)

Cc1noc(=O)c2ccc(NC(=O)C(O)(CC(C)(C)c3cccc4c3OCC4)C(F)(F)F)cc12 (stereo not given)
inactive: Potency (OV90) | Potency (PA-1) | Potency (SKOV3) | Potency (Tov-21-G) | Potency (Tov112D)
